Measurements as given in PubChem BioAssay AID2202241 (National Center for Advancing Translational Sciences (NCATS), 2025).
Active and inactive are the calls of the source. The rule behind the calls is not given here. Square brackets hold non-standard residues; d marks the D form. Peptide text beside a SMILES is read from it. Dolaproine = CO[C@@H]([C@@H]1CCCN1)[C@@H](C)C(=O)O; Dil = CC[C@H](C)[C@H](NC)[C@@H](CC(=O)O)OC; NMeV = CN[C@H](C(=O)O)C(C)C

Experiment: Identification of antibody-drug conjugate (ADC) payloads which are substrates of ATP-binding cassette drug efflux transporters: cell line panel data
Details: 99 cancer cell line panel, CellTiter-Glo viability, 48 h; hits give low values
Description: Antibody-drug conjugates (ADCs) feature an antibody recognizing a specific protein joined to a potent toxic payload. Numerous antibody-drug conjugates have received FDA approval; however, clinical resistance arises. Resistance mechanisms include decreased expression or mutation of the antibody target, impaired payload release, or increased expression of ATP-binding cassette (ABC) efflux transporters associated with multidrug resistance. We therefore sought to characterize the activity of ADC payloads across a broad set of cancer cell lines. We performed a high-throughput screen with 27 common ADC payloads against a panel of 99 cell lines to assess sensitivity to various payloads. Duocarmycin DM and PNU-159682 were exquisitely toxic across the panel of cancer cell lines of varying origins. These findings highlight the potentially broad applicability of Duocarmycin DM and PNU-159682 as ADC payloads in future ADC development.
Compounds were sourced from Levena Biopharma (San Diego, CA), Selleck Chem (Houston, TX), ChemieTek (Indianapolis, IN), or Microsource Discovery Systems (Gaylordsville, CT). Cell line sources and culture conditions were as follows: CAL-27 (ATCC: CRL-2095) and Hs 766T (ATCC: HTB-134) were grown in DMEM media +10% FBS. RKO (ATCC: CRL-2577), A-427 (ATCC: […]), BT-20 (ATCC: HTB-19), Detroit562 (ATCC: CCL-138), HARA-B (Cytion: 300465), PA-1 (ATCC: CRL-1572), TCCSUP (ATCC: […]), UM-UC-3 (ATCC: CRL-1749), and WI-38 (ATCC: CCL-75) were grown in EMEM media +10% FBS. AGS (ATCC: CRL-1739) was grown in F12K media +10% FBS. JJN-3 (DSMZ: ACC 541) was grown in IMDM media +20% FBS. 769-P (ATCC: CRL-1933), 786-O (ATCC: CRL-1932), A-375 (ATCC: CRL-1619), A-431 (ATCC: CRL-1555), A-549 (ATCC: CCL-185), A2780 (Cytion: 300491), ACHN (ATCC: CRL-1611), BT-474 (ATCC: HTB-20), BT-549 (ATCC: HTB-122), CCRF-CEM (ATCC: CCL-119), Daudi (ATCC: CCL-213), HaCaT (Cytion: 300493), HCC38 (ATCC: CRL-2314), HCC827 (ATCC: CRL-2868), HCT15 (ATCC: CCL-225), HEL 92.1.7 (ATCC: TIB-180), Hs 352.Sk (ATCC: CRL-7250), Hs578T (ATCC: HTB-126), HT-1080 (ATCC: CCL-121), HuCC-T1 (Riken Bioresource Center: RCB1960), HuP-T3 (DSMZ: ACC 259), HuP-T4 (DSMZ: ACC 223), IM-9 (ATCC: CCL-159), JJ012 (Gift: Karina Galoian (University of Miami)), JM-1 (ATCC: CRL-10423), K-562 (ATCC: CCL-243), Kasumi-3 (ATCC: CRL-2725), KMS-12-BM (DSMZ: ACC 551), LOUCY (ATCC: CRL-2629), LoVo (ATCC: CCL-229), MCF-7 (ATCC: HTB-22), MDA-MB-231 (ATCC: HTB-26), MDA-MB-436 (ATCC: HTB-130), MDA-MB-468 (ATCC: HTB-132), MIA PaCa-2 (ATCC: CRL-1420), MM1.R (ATCC: CRL-2975), MM1.S (ATCC: CRL-2974), NALM-6 (ATCC: CRL-3273), NCI-H1299 (ATCC: CRL-5803), NCI-H1355 (ATCC: CRL-5865), NCI-H1395 (ATCC: CRL-5868), NCI-H1437 (ATCC: CRL-5872), NCI-H2122 (ATCC: CRL-5985), NCI-H2170 (ATCC: CRL-5928), NCI-H226 (ATCC: CRL-5826), NCI-H23 (ATCC: CRL-5800), NCI-H322M (NIH: NCI-60), NCI-H460 (ATCC: HTB-177), NCI-H522 (ATCC: CRL-5810), NCI-H929 (ATCC: CRL-3580), NIH 3T3 (ATCC: CRL-1658), OCI-M2 (DSMZ: ACC 619), OPM-2 (DSMZ: ACCC 50), OVCAR-3 (ATCC: HTB-161), OVCAR-4 (Gift: Phil Lorenzi MD Anderson), OVCAR-8 (Gift: Phil Lorenzi MD Anderson), Panc 10.05 (ATCC: CRL-2547), PANC-1 (ATCC: CRL-1469), Pfeiffer (ATCC: CRL-2632), PL45 (ATCC: CRL-2558), PSN1 (ATCC: CRL-3211), Raji (ATCC: CCL-86), RD (Gift: Mari Yohe NCI), RPMI-8226 (ATCC: CRM-CCL-155), RS4;11 (ATCC: CRL-1873), SK-BR-3 (ATCC: HTB-30), SK-MEL-28 (ATCC: HTB-72), SMS-CTR (Gift: Mari Yohe NCI), SNU-16 (ATCC: CRL-5974), SU-DHL-8 (ATCC: CRL-2961), SU.86.86 (ATCC: CRL-1837), SW1990 (ATCC: CRL-2172), SW403 (ATCC: CCL-230), SW480 (ATCC: CCL-228), SW579 (ATCC: HTB-107), T-47D (ATCC: HTB-133), T24 (ATCC: HTB-4), and U-937 (ATCC: CRL-1593.2) were grown in RPMI +10% FBS. U266B1 (ATCC: TIB-196) were grown in RPMI +15% FBS. ME-1 (ATCC: HB-119), MOLM-13 (DSMZ: ACC 554), AMO1 (DSMZ: ACC 538), MOLP-8 (DSMZ: ACC 569), MV4-11 (ATCC: CRL-9591), PL-21 (DSMZ: ACC 536), and L-363 (DSMZ: ACC 49) were grown in RPMI +20% FBS. […]

SMILES	viability AUC
CC[C@H](C)[C@@H]([C@H](N)CC(=O)N1CCC[C@H]1[C@H](OC)[C@@H](C)C(=O)N[C@@H](Cc1ccccc1)c1nccs1)N(C)C(=O)[C@@H](NC(=O)[C@@H](NC)C(C)C)C(C)C	738 (active)
COc1cc2cc(c1Cl)N(C)C(=O)C[C@H](O)[C@]1(C)O[C@H]1[C@H](C)C1C[C@@](O)(NC(=O)O1)[C@H](OC)/C=C/C=C(\C)C2	1010 (active)
CCN(C(C)=O)[C@H]1CO[C@@H](O[C@H]2[C@H](O[C@H]3C#C/C=C\C#C[C@]4(O)CC(=O)C(NC(=O)OC)=C3/C4=C\CSSSC)O[C@H](C)[C@@H](NO[C@H]3C[C@H](O)[C@H](SC(=O)c4c(C)c(I)c(O[C@@H]5O[C@@H](C)[C@H](O)[C@@H](OC)[C@H]5O)c(OC)c4OC)[C@@H](C)O3)[C@@H]2O)C[C@@H]1OC	700 (active)
CC[C@H](C)[C@@H]([C@@H](CC(=O)N1CCC[C@H]1[C@H](OC)[C@@H](C)C(=O)N[C@@H](Cc1ccccc1)C(=O)O)OC)N(C)C(=O)[C@@H](NC(=O)[C@@H](NC)C(C)C)C(C)C (H-[NMeV]V[Dil][Dolaproine]F-OH)	938 (active)
COc1cccc2c1C(=O)c1c(O)c3c(c(O)c1C2=O)C[C@@](O)(C(=O)CO)C[C@@H]3O[C@H]1C[C@H]2[C@H](O[C@@H]3[C@@H](OC)OCCN32)[C@H](C)O1	549 (active)
COc1ccc(C2=CN3C(=O)c4cc(OC)c(OCCCOc5cc6c(cc5OC)C(=O)N5C=C(c7ccc(N)cc7)C[C@@H]5C=N6)cc4N=C[C@H]3C2)cc1	762 (active)
CCN[C@H]1CO[C@@H](O[C@H]2[C@H](O[C@H]3C#C/C=C\C#C[C@]4(O)CC(=O)C(NC(=O)OC)=C3/C4=C\CSSSC)O[C@H](C)[C@@H](NO[C@H]3C[C@H](O)[C@H](SC(=O)c4c(C)c(I)c(O[C@@H]5O[C@@H](C)[C@H](O)[C@@H](OC)[C@H]5O)c(OC)c4OC)[C@@H](C)O3)[C@@H]2O)C[C@@H]1OC	635 (active)
CN(C)CCOc1ccc2[nH]c(C(=O)N3C[C@@H](CCl)c4c3cc(O)c3ccccc43)cc2c1	514 (active)
CC(C)(C)OC(=O)Nc1ccc2[nH]c(C(=O)N3C[C@@H](CCl)c4c3cc(O)c3ccccc43)cc2c1	645 (active)
CC[C@H](C)[C@@H]([C@H](N)CC(=O)N1CCC[C@H]1[C@H](OC)[C@@H](C)C(=O)N[C@@H](Cc1ccccc1)c1nccs1)N(C)C(=O)[C@@H](NC(=O)[C@H](C(C)C)N(C)C)C(C)C	769 (active)
COC(=O)c1cc2c3c(cc(O)c2[nH]1)N(C(=O)c1cc2cc(OC)c(OC)c(OC)c2[nH]1)CC3CCl (stereo unspecified)	651 (active)
